Results: PubChem BioAssay (NCATS)
Inconclusive results are not listed. The source made the active and inactive calls. The call rests on the fitted dose curve; in most records, active means well fitted inhibition curve with a large enough effect; inconclusive means small, poorly fitted or top-dose-only effect; inactive means flat fitted curve, though single readings scatter.

Assays:
Test in all cases: qHTS profiling for inhibitors of Plasmodium falciparum proliferation (AID 504749); further: nearly all actives have a fitted effect of over 60% in size
Details in all cases: P. falciparum in erythrocytes, SYBR Green DNA, 72 h; series mostly up to 28.7 µM
CP268 = system: CP268
How it was run: (§1)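 Readout was DNA-dye fluorescence from lysed cultures, ex 485/em 535 nm. Parasitized red cells had grown 72 h with compound; data scaled between 0.29 uM artemisinin and DMSO wells and corrected using vehicle-only plates.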

CP269 = system: CP269
How it was run: as §1

CP286 = system: CP286
How it was run: as §1

CP291 = system: CP291
How it was run: as §1

CP297 = system: CP297
How it was run: as §1

CP305 = system: CP305
How it was run: as §1

CP315 = system: CP315
How it was run: as §1

CP325 = system: CP325
How it was run: as §1

CP329 = system: CP329
How it was run: as §1

CP335 = system: CP335
How it was run: as §1

DFO2036 = system: DFO2036
How it was run: as §1

DIV30 = system: DIV30
How it was run: as §1

Dd2 = system: Dd2
How it was run: as §1

ECU = system: ECU
How it was run: as §1

FAB9 = system: FAB9
How it was run: as §1

GB4 = system: GB4
How it was run: as §1

HB3 = system: HB3
How it was run: as §1

ICS = system: ICS
How it was run: as §1

DIV14 = system: DIV14
How it was run: as §1

Measured: Potency

CC[N+](CC)(CC(=O)Nc1c(C)cccc1C)Cc1ccccc1
inactive: CP268 | CP269 | CP286 | CP291 | CP297 | CP305 | CP315 | CP325 | CP329 | CP335 | DFO2036 | DIV30 | Dd2 | ECU | FAB9 | GB4 | HB3 | ICS

CC(=O)Nc1ccc(OCCOCCOc2ccc(NC(C)=O)cc2)cc1
inactive: CP268 | CP269 | CP286 | CP291 | CP297 | CP305 | CP315 | CP325 | CP329 | CP335 | DFO2036 | DIV14 | DIV30 | Dd2 | ECU | FAB9 | GB4 | HB3 | ICS

Cc1cc(NC(=O)C2=C(O)c3ccccc3S(=O)(=O)N2C)no1
inactive: CP268 | CP269 | CP286 | CP291 | CP297 | CP305 | CP315 | CP325 | CP329 | CP335 | DFO2036 | DIV14 | DIV30 | Dd2 | ECU | FAB9 | GB4 | HB3 | ICS
